EWS-Fli inh – EWS/Fli transcriptional activity inhibition. A673 NR0B1-luciferase reporter, viability-normalised. inhibition, % at 12.6 µM. 350,000 tested, 0.67% active;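 active = mean inhibition of at least 50% after viability correction, with every replicate also passing that limit; inconclusive = mean reaches 50% but only one of two replicates passes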;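 also: firefly luciferase signal divided by Alamar Blue viability fluorescence both relative to DMSO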
F508del corr – CFTR F508del correction in bronchial cells; 350,000 tested, 0.36% active; CFBE cells, YFP halide quenching; stimulated with forskolin plus potentiator P3; % fluorescence drop versus neutral controls; activity (quench increase), % at 7.58 µM;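 active = mean added fluorescence quench of at least 8% versus neutral control, with both replicates also reaching 8%; inconclusive = only one of the mean or replicate conditions met; inactive = mean below 8% and not both replicates reaching 8%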;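 also: cells transiently co-express mutant CFTR-F508del with the halide-sensitive YFP; corrector assay measuring rescue of mutant channel to the surface after 24 h compound exposure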
PAX8 reporter – lowers PAX8-driven luciferase in RMG-I cells. inhibition, % at 12.6 µM. 360,000 tested, 1.2% active. AID 652154. RMG-I TPO-luciferase reporter, SteadyGlo, 24 h;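 active = mean replicate inhibition at least 60% with every replicate also reaching 60%; inconclusive = only one of the two criteria is met; inactive = mean below 60% and not all replicates reaching 60%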;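 also: luciferase light reporting Pax8 driven TPO promoter activity; plate controls were median of neutral control wells for no effect and mitoxantrone controls for full effect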
INS-1E GSIS act – primary screen for activators of insulin secretion dependent on glucose, INS-1E cells, GLuc reporter luminescence; AID 743287; activation, % at 16.6 µM; 370,000 tested, 0.61% active; INS-1E GLuc reporter insulin secretion, 2-3 h;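 active = lowest replicate activation of at least 40%, so every replicate reaches that level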;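 also: 0% = median of neutral control wells and 100% = median of IBMX positive control wells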
PGC1a acetyl inh – PGC1a acetylation modulation, inhibitor mode. U2OS PGC1a acetylation, AlphaScreen anti-acetyl-lysine; with virally co-expressed GCN5 acetyltransferase. inhibition, % at 15.6 µM. 350,000 tested, 0.17% active;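 active = every replicate shows inhibition of at least 40%; inconclusive = mean inhibition at least 40% but some replicate below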;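 also: 0% = neutral control wells and 100% = positive control wells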
HIV Env fusion – inhibitors of HIV Env-mediated cell fusion | AID 651610 | HeLa-JRFL Env/CEM21 cell fusion, luciferase | 360,000 tested, 1.1% active | inhibition, % at 12.3 µM;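 active = mean replicate inhibition score of at least 50 and every replicate individually at or above 50; inconclusive = only one of the two criteria met; inactive = mean below 50 and not all replicates reaching 50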;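 also: 0% = plate neutral controls and 100% = maraviroc near 300 nM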
* hit, by the source's call; ? = inconclusive; / = not tested or not shown; ! = a repeat was not active; [ ] = remark or other dose. A selection: hits, their analogues and other compounds. The true share with any hit is near 2.7%.

SMILES | EWS-Fli inh | F508del corr | PAX8 reporter | INS-1E GSIS act | PGC1a acetyl inh | HIV Env fusion
CC(=O)N/C(=C\c1ccccc1)C(=O)OCC(=O)NC1CCCC1 | 4.2 | 0.5 | 149.7* | 11.9 | 4.4 | /
CCCC(=O)Nc1ccc2c(c1)C(=O)N(C)C[C@@H](OC)[C@@H](C)CN(Cc1cccc(F)c1)[C@H](C)CO2 | 3.0 | 1.2 | / | -30.2 | -0.6 | /
O=S(=O)(c1ccccc1F)N1CC[C@H]2[C@H](CO)Nc3ccc(C4=CCCCC4)cc3[C@H]21 | -8.8 | -0.1 | 95.0* | 22.1 | 4.0 | /
Cc1cc(C(=O)Nc2cccc3c2O[C@@H](CN(C)S(=O)(=O)c2cn(C)cn2)[C@H](C)CN([C@@H](C)CO)C3=O)n(C)n1 | -13.3 | -2.3 | / | 1.2 | -2.8 | /
CO[C@@H]1CN(C)C(=O)c2ccc(NC(C)=O)cc2OC[C@H](C)N(C(=O)CN2CCOCC2)C[C@H]1C | -0.5 | -0.5 | / | 7.1 | -0.4 | /
CSc1nc(Cl)cc(Nc2ccccc2N)n1 | 11.6 | -0.3 | 18.4 | 14.9 | -4.6 | 78.7*
CCOC(=O)COc1ccc2c(C#N)c3ccccn3c2c1 | 2.4 | -2.3 | -4.0 | 10.7 | / | -0.9
C#CCN(C[C@@H]1[C@@H](OC(=O)NCc2ccco2)[C@@H](OC(=O)NCc2ccco2)Cn2c(=O)ccc(=O)n21)S(=O)(=O)c1ccc(C)cc1 | 26.4 | -0.3 | 73.0* | -17.1 | -23.3 | 29.0
Cc1ccc(-c2nc(C)sc2CC(=O)OCC(=O)Nc2cccc([N+](=O)[O-])c2)cc1 | -3.9 | -1.3 | 108.7* | -1.7 | / | /
CO[C@@H](CN(C)S(=O)(=O)c1ccc(Cl)cc1)[C@H](C)CN([C@@H](C)CO)S(=O)(=O)c1cccc(Cl)c1 | 4.3 | 2.8 | -5.8 | -31.5 | -30.6 | 74.3*[16.7 µM]
CC(C)C[C@H](NC(=O)c1nc[nH]c1C(=O)N[C@@H](CCCCNC(=O)OC(C)(C)C)C(=O)OC(C)(C)C)C(=O)OC(C)(C)C | 36.9 | -3.8 | 101.6* | / | -2.8 | 25.7
CCCC(=O)Nc1ccc2c(c1)OC[C@H](C)N(C(=O)CN(C)C)C[C@@H](C)[C@H](OC)CN(C)C2=O | -0.3 | 1.6 | -5.4 | / | 5.2 | 57.7*[16.7 µM]
COCCn1c(SCC(=O)Nc2cc(C)on2)nc2c([nH]c3ccccc32)c1=O | 9.5 | -0.4 | 11.3 | 25.7 | -7.2 | 58.8*
CC(C)c1ccc(OCC(=O)N2CCc3ccccc3C2)cc1 | -0.6 | 1.5 | 4.0 | 4.1 | 0.8 | 1.6
C=C(C)CSc1nc2c(c(=O)[nH]c(=O)n2C)n1CCC(C)C | -7.3 | 4.8 | -21.5 | 55.0* | -4.4 | 0.9
CCc1ccc(CN2CCN(C(=O)c3cccc(OC)c3OC)CC2)cc1 | / | / | 34.6 | -2.3 | -9.7 | 88.9*
O=C(C[C@@H]1CC[C@@H]2[C@H](COC[C@@H](O)CN2C(=O)c2cccnc2)O1)NCc1ccc(Cl)cc1 | -3.9 | 0.3 | 4.3 | 0.2 | -6.9 | -1.5[16.7 µM]
CC(C)NC(=O)Nc1ccc2c(c1)CC(=O)N([C@H](C)CO)C[C@H](C)[C@H](CN(C)S(=O)(=O)c1ccccc1)O2 | / | 0.7 | -23.0 | 7.4 | -0.5 | 65.3*[16.7 µM]
COc1ccc2c3c(n(C)c2c1)[C@H](CO)N(C(=O)C1CCOCC1)CC31CN(Cc2cccc(F)c2)C1 | / | / | / | 19.6 | / | /
NC(N)=NN=C(c1ccc(F)cc1)c1ccc(C(F)(F)F)cc1 | 44.4 | 12.5* | 95.4* | 230.1 | -33.3 | -274.4
CCc1cc(-c2nnn(-c3cc(C(C)C)ccc3C)c2CC)ccc1-c1cn(CCc2c[nH]c3ccccc23)nn1 | 29.2 | 1.4 | 48.6 | -2.1 | -1.7 | 84.5*
C[C@H](CO)N1C[C@H](C)[C@@H](CN(C)C(=O)NC2CCCCC2)Oc2ccc(NC(=O)Nc3ccc(C(F)(F)F)cc3)cc2CC1=O | 8.6 | 0.6 | 59.1 | -13.9 | -0.6 | -18.4[16.7 µM]
CN(C)CC(=O)N[C@@H]1CC[C@@H](CCNC(=O)C2CCCCC2)O[C@H]1CO | -6.1 | 6.4 | -15.7 | 14.5 | 2.9 | -4.0[16.7 µM]
CO[C@@H](CN(C)S(=O)(=O)c1ccc(Cl)cc1)[C@@H](C)CN([C@H](C)CO)S(=O)(=O)c1cccc(Cl)c1 | 9.8 | 2.7 | 1.1 | -29.6 | -28.5 | 63.6*[16.7 µM]
COc1ccc2c3c([nH]c2c1)[C@H](CO)N(Cc1cccc(Cl)c1)CC31CCN(C)CC1 | -6.5 | 0.2 | / | 4.3 | -0.9 | /
SMILES | EWS-Fli inh | F508del corr | PAX8 reporter | INS-1E GSIS act | PGC1a acetyl inh | HIV Env fusion
CN1CCN(C2Cc3ccccc3Sc3cc(C(F)(F)F)ccc32)CC1 (configuration not stated) | 43.1 | -1.0 | 20.8 | 402.3* | / | 22.5
Oc1cc(Nc2ccccc2)cc2cccnc12 | 14.7 | -1.4 | 96.3* | -3.7 | 7.8 | 21.2
COc1ccc(S(=O)(=O)Nc2ccc3c(c2)C(=O)N([C@@H](C)CO)C[C@@H](C)[C@@H](CN(C)C(=O)NC(C)C)OCCCC[C@@H](C)O3)cc1 | -2.9 | -1.6 | -15.7 | -12.0 | -16.5 | -27.2[16.7 µM]
CCCCOC(=O)Cn1c(=O)n(CC(=O)OCCCC)c2ccccc21 | / | / | / | -12.2 | -0.4 | /
C[C@H](CO)N1C[C@H](C)[C@H](CN(C)C(=O)C2CCCCC2)OCCCC[C@H](C)Oc2ccc(NC(=O)Nc3ccc(F)cc3)cc2C1=O | 5.2 | -0.9 | 74.4* | -26.8 | 14.0 | 11.0[16.7 µM]
COc1ccc2c3c(n(C)c2c1)[C@@H](CO)N(CC1CCOCC1)CC31CCN(C(C)=O)CC1 | -4.2 | 0.9 | / | 27.3 | / | -3.1[16.7 µM]
COc1ccc2nc3ccccc3nc2c1NC(=O)c1ccc(Br)cc1 | -1.1 | / | 8.0 | -0.2 | 4.1 | 13.2
CN1C(=O)c2cc(NC(=O)C3CCOCC3)ccc2OC[C@H]2O[C@H](CC(=O)NCc3ccc4c(c3)OCO4)CC[C@H]21 | -10.6 | / | 2.8 | 5.5 | / | 5.6[16.7 µM]
CC(C)(C)n1nnnc1C(c1cccs1)N(Cc1ccccc1)Cc1cccnc1 (configuration not stated) | / | / | / | / | -38.3 | /
C/C=C/c1ccc([C@@H]2[C@H](CO)N(C(=O)COC)[C@H]2CNC(=O)CC)cc1 | 4.5 | -7.9 | -9.8 | -5.8 | 4.5 | /
C[C@@H]1CN([C@@H](C)CO)S(=O)(=O)c2ccc(C#CC(C)(C)O)cc2O[C@H]1CN(C)C(=O)C1CCC1 | 2.9 | -1.0 | / | -6.5 | 4.4 | -32.1[16.7 µM]
C/C=C/c1ccc([C@H]2[C@@H](CO)N(C(=O)CC)C23CN(S(=O)(=O)CC)C3)cc1 | 4.3 | -5.6 | 1.9 | 3.3 | 3.5 | /
CCOC(=O)c1cnc(SCC(=O)Nc2ccc(NC(C)=O)c(OC)c2)nc1N | / | / | / | / | / | 20.7
C[C@H](CO)N1C[C@H](C)[C@@H](CN(C)C(=O)CC2CC2)Oc2cc(C3=CCCC3)ccc2S1(=O)=O | -1.1 | 1.2 | / | -7.6 | 2.1 | -10.3[16.7 µM]
Cc1nc(N2CCN(C(=O)COc3ccccc3)CC2)c2c(C)c(C)sc2n1 | / | / | 20.8 | / | 17.0 | 61.5*
CC1Cc2cc(-c3csc(NC(=O)Cc4cccs4)n3)ccc2N1S(C)(=O)=O (configuration not stated) | / | / | / | -34.6 | -38.9 | 74.6*
C[C@@H]1CN([C@@H](C)CO)C(=O)c2cc(NC(=O)Nc3ccc4c(c3)OCO4)ccc2O[C@@H]1CN(C)C(=O)Nc1ccc(C(F)(F)F)cc1 | 1.8 | 0.4 | 77.4* | -10.7 | 1.0 | -4.5[16.7 µM]
